# Assay outcomes from PubChem BioAssay.
# CSC inhib = blocks cancer stem cells; cancer stem cell-like cells viability, luminescence; inhibition, % at 7.5 µM; 300,000 tested, 1.1% active; in the data active = inhibition above about 75%; tested in HMLE shEcad cells
# Shn3 inh set2 = inhibitors of Schnurri-3 3'UTR reporter in osteoblasts. 360,000 tested, 0.52% active. Clone20 osteoblast Shn3 3'UTR firefly luciferase, 24 h. inhibition, % at 12.5 µM;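 active = mean inhibition of at least 75% with every replicate also reaching 75%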;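 also: 0% = median of neutral control wells and 100% = pilot-screen positive control compound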
# PAX8 inh HTS = lowers PAX8-driven luciferase in RMG-I cells; RMG-I TPO-luciferase reporter, SteadyGlo, 24 h; inhibition, % at 12.6 µM; 360,000 tested, 1.2% active; AID 652154;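 active = mean replicate inhibition at least 60% with every replicate also reaching 60%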;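 also: luciferase light reporting Pax8 driven TPO promoter activity; plate controls were median of neutral control wells for no effect and mitoxantrone controls for full effect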
# Mdm2 MdmX PPI = inhibitors of human Mdm2/MdmX interaction; O15151+Q00987; SaOS-2 split-luciferase Mdm2/MdmX complementation, luminescence; inhibition, % at 8 µM; 330,000 tested, 3% active;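 active = inhibition of at least 50% at 8 µM in the primary screen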
# Target sequence (O15151 whole entry, looked up): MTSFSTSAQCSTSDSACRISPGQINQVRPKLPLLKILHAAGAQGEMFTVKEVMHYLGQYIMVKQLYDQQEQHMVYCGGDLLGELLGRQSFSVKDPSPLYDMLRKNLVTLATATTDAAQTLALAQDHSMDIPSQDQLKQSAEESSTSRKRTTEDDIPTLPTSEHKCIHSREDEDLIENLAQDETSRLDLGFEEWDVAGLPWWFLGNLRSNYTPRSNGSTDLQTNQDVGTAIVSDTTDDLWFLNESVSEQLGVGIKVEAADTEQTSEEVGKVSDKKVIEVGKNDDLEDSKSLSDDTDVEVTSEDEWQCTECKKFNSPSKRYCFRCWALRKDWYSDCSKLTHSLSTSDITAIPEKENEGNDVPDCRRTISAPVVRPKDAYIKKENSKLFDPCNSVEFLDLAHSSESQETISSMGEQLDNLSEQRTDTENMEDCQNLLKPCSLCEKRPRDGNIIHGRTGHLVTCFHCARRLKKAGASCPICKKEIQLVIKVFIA
# Target sequence (Q00987 whole entry, looked up): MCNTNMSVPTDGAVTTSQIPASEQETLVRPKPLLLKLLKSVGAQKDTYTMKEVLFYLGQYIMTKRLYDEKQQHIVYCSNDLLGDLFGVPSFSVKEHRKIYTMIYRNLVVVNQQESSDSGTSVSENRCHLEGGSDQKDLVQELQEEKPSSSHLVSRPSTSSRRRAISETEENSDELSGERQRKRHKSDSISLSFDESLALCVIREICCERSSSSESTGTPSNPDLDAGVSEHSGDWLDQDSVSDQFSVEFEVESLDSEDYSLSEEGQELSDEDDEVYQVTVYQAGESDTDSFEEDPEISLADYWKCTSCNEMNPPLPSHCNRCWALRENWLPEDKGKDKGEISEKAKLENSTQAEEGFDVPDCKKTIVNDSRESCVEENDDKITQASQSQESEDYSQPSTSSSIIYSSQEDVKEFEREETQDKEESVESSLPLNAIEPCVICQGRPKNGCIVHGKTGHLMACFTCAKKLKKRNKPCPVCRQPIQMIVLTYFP
# Beta cell apopt = beta cell apoptosis inhibition; INS-1E cytokine-induced death, ATP luminescence, 48 h; percent of positive-control rescue, neutral wells zero; protection from apoptosis, % (concentration not given with the values); 300,000 tested, 0.8% active;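 active = Every replicate reaches about 75%, or at least half do and their mean reaches it too, limit read from the data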;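 also: 0% = cytokine-treated negative control wells and 100% = positive control rescue; higher means more ATP so stronger rescue from cytokine killing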
# Gli-Sufu antag = antagonists of Gli-Sufu signaling | Sufu-KO-LIGHT fibroblasts, Gli luciferase reporter luminescence | inhibition, % at 5 µM | AID 588413 | 340,000 tested, 0.74% active;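 active = inhibition above about 55%, limit read from the data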;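 also: 0% = DMSO-treated cells and 100% = wells with medium but no cells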
# The depositor's hits bear a star; . = not tested or not shown. Rows were chosen to be rich in hits. Some 4% of all compounds tested hit in one or more screens of this group.
SMILES,CSC inhib,Shn3 inh set2,PAX8 inh HTS,Mdm2 MdmX PPI,Beta cell apopt,Gli-Sufu antag
CCCNC1=C(N(C(C)=O)c2cccc(F)c2)C(=O)c2ccccc2C1=O,102*,-38,109*,.,126*,85*
O=C(NCCc1ccccc1)C(c1cccs1)N(C(=O)c1csnn1)C1CC1 (stereo not drawn),-6,7,3,16,2,-8
C[C@@H]1CN([C@@H](C)CO)C(=O)Cc2cc(NC(=O)Cc3ccccc3)ccc2O[C@H]1CN(C)Cc1ccc(-c2ccccc2)cc1,.,.,79*,.,.,.
CNC1CCc2cc(OC)c(OC)c(OC)c2-c2ccc(SC)c(=O)cc21 (stereo not drawn),.,2,72*,.,.,48
Cc1ccc(-n2ncc3c2CCCC3NC(=O)c2ocnc2C)cc1C (stereo not drawn),4,83,.,36,80*,59*
O=C1Nc2ccc(Br)cc2/C1=C/C(=O)c1ccc2c(c1)OCO2,65,97*,25,41,13,6
C=CCN1CCCc2c(-c3ccc(OCCO)cc3)noc2-c2cc(OC)c(OC)cc2CC1,.,.,12,.,.,.
N#C/C(=C/c1ccc(N2CCOCC2)o1)c1ccc(Br)cc1,31,55,.,-83,13,0
COc1ccc(C(C[N+](=O)[O-])C2(c3ccc(OC)c(OC)c3)C(=O)c3ccccc3C2=O)cc1 (stereo not drawn),89*,95*,.,.,-2,-22
CC(=NNc1ccc2ccccc2n1)c1ccccn1,.,.,114*,.,.,.
CN1C(=O)c2cc(NC(=O)c3cnccn3)ccc2OC[C@@H]2O[C@H](CC(=O)N[C@H]3CCN(Cc4ccccc4)C3)CC[C@@H]21,.,.,-1,.,.,.
Cc1cc(C(=O)NC2CCCc3c2cnn3-c2cccc(C)c2C)n(C)n1 (stereo not drawn),18,91*,22,5,112*,81*
Cn1cc(/C=C(\C(=O)O)C(C(=O)O)=C2CCCCC2)c2ccccc21,-30,9,95*,3,-6,-2
N#Cc1ccccc1Cn1c(=O)n(Cc2ccc(C(=O)NCc3ccco3)cc2)c(=O)c2ccccc21,-3,7,.,40,5,10
O=C(OCn1ncc(Br)c(Br)c1=O)c1c(F)cccc1F,-3,.,.,.,112*,.
O=C(C[C@@H]1CC[C@H]2[C@@H](COC[C@@H](O)CN2Cc2ccc(Oc3ccccc3)cc2)O1)N1CCc2ccccc2C1,.,.,80*,.,.,.
O=C(Nc1ccccc1)c1cccc(NC(=O)c2ccco2)c1,2,.,0,10,-3,-1
Oc1c(Cl)c(Cl)c2ncccc2c1Cl,.,-11,-1,.,.,6
C[C@@H]1CCCCO[C@@H](CN(C)S(=O)(=O)c2ccccc2)[C@H](C)CN([C@H](C)CO)C(=O)c2cc(NC(=O)Nc3ccc(F)cc3)ccc2O1,.,.,73*,.,.,.
Cc1ccc(N(CC(=O)Nc2cc(C)cc(C)c2)S(=O)(=O)c2c(C)noc2C)cc1,10,55,16,32,102*,68*
N#C/C(=C(/O)c1cc2ccccc2o1)c1nc2ccccc2s1,108*,-51,-7,-19,10,-33
COc1ccc([N+](=O)[O-])cc1NC(=O)CSCc1ccccc1C,7,10,21,-4,3,13
C[C@@H]1CCCCO[C@@H](CN(C)Cc2ccc(Cl)c(Cl)c2)[C@H](C)CN([C@@H](C)CO)C(=O)c2cc(NC(=O)Nc3ccc(C(F)(F)F)cc3)ccc2O1,.,.,91*,.,.,.
C[C@@H]1CN([C@@H](C)CO)C(=O)c2cc(NS(=O)(=O)c3ccccc3)ccc2O[C@@H](C)CCCCO[C@@H]1CN(C)S(=O)(=O)c1cn(C)cn1,.,.,9,.,.,.
Cc1ccc(-c2ccc(C3[C@@H]4CN(S(=O)(=O)c5ccc(C)cc5)C[C@H]3N4)cc2)cc1 (stereo partly drawn),.,.,73*,.,.,.
SMILES,CSC inhib,Shn3 inh set2,PAX8 inh HTS,Mdm2 MdmX PPI,Beta cell apopt,Gli-Sufu antag
O=C(Nc1ccc(-c2ccccc2)cc1)[C@@H]1[C@@H](CO)[C@@H]2Cn3c(cccc3=O)[C@H]1N2Cc1cncnc1,.,.,-15,.,.,.
COCCNc1nc(NCc2ccccc2OC)c2sccc2n1,.,73,.,.,.,.
C[C@@H]1CN([C@H](C)CO)C(=O)CCCn2nncc2CO[C@H]1CN(C)C(=O)Nc1ccnc(N2CCOCC2)c1,.,-23,-6,.,.,.
CCN1[C@@H]2c3ccc(-c4ccccc4OC)c(=O)n3C[C@@H]2[C@@H](CO)[C@@H]1C(=O)NCCCN(C)C,.,.,-18,.,.,.
O=c1[nH]cnc2c1nnn2C1OC(CO)C(O)C1O (stereo not drawn),.,-39,.,.,.,.
COCC(=O)NC[C@@H]1[C@@H](c2ccccc2)[C@@H](CO)N1C(C)=O,.,.,-8,.,.,.
CCc1ccc(N=Nc2ccc(O)c3[nH]cnc23)cc1,82*,-76,-130,19,4,9
C[C@H](CO)N1C[C@H](C)[C@@H](CN(C)Cc2ccccc2)Oc2ccc(NC(=O)Nc3ccc(C(F)(F)F)cc3)cc2CC1=O,.,.,96*,.,.,.
C[C@H](CO)N1C[C@H](C)[C@@H](CN(C)C(=O)Nc2cc(F)ccc2F)Oc2cc(/C=C/c3ccccc3)ccc2S1(=O)=O,.,.,66*,.,.,.
COc1cccc(-c2ccc3c(c2)[C@H]2[C@H](CCN2S(=O)(=O)c2ccccc2F)[C@@H](CO)N3)c1,.,.,101*,.,.,.
CN1C(=O)c2cc(NS(C)(=O)=O)ccc2OC[C@H]2O[C@H](CC(=O)N3CCOCC3)CC[C@@H]21,.,.,-18,.,.,.
COc1ccc(Nc2nc(-c3cccc([N+](=O)[O-])c3)nc3ccccc23)c(OC)c1,.,3,-5,39,-2,10
C[C@@H]1CCCCO[C@H](CN(C)Cc2ccc(C(=O)O)cc2)[C@@H](C)CN([C@H](C)CO)C(=O)c2cc(NC(=O)Nc3ccc(C(F)(F)F)cc3)ccc2O1,.,.,-14,.,.,.
COc1cc(C(=O)Oc2ccccc2/C=N/NC(=O)c2ccc(C)cc2)cc(OC)c1OC,13,28,.,19,103*,-16
O=C(/C=C/c1ccc([N+](=O)[O-])cc1)NCc1cccnc1,-14,8,.,14,95*,17
CC(Oc1ccccc1)C(=O)NNC(=O)c1ccccn1 (stereo not drawn),13,16,75*,34,-4,2
CCCCC1CCC(C(=O)OCC(=O)N(CCOC)c2c(N)n(Cc3ccccc3)c(=O)[nH]c2=O)CC1 (stereo not drawn),0,1,-16,7,-6,-2
C=C(C)C(=O)Oc1ccc(N=Nc2ccc(C)cc2)ccc1=O,.,29,-69,.,.,-27
O=C(Nc1cccc(-c2cccc(Cl)c2)c1)C1CCN(Cc2ccccn2)CC1,-4,-9,-8,37,-8,1
C[C@@H]1CCCCO[C@H](CN(C)Cc2ccccc2)[C@H](C)CN([C@H](C)CO)C(=O)c2cc(NS(=O)(=O)c3cn(C)cn3)ccc2O1,.,.,10,.,.,.
C[C@@H]1CN([C@@H](C)CO)C(=O)c2cc(NS(=O)(=O)c3ccc(F)cc3)ccc2O[C@@H](C)CCCCO[C@H]1CN(C)S(=O)(=O)c1ccc(Cl)cc1,.,.,50,.,.,.
